This passage reports growth results from PubChem BioAssay (NCI).

About 83,000 compounds went through this panel and 20% of them were active in at least one assay; those are over-represented in the sample as a whole.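 Testing used 96-well plates and a 48-hour single-concentration exposure. Example: -40 means 40% of the starting cells died.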 Values without a mark were called inactive. Active and inactive are the calls of the source. How the source made its calls: active means growth percent below 10; inactive means the rest.

Among the test systems are HCC-2998 colon; KM12 colon; MDA-MB-468 breast; RPMI-8226 leukemia; OVCAR-8 ovarian; OVCAR-5 ovarian; OVCAR-4 ovarian; SK-OV-3 ovarian; IGROV1 ovarian; OVCAR-3 ovarian; HS 578T breast; NCI/ADR-RES ovarian; T-47D breast; MDA-MB-435 melanoma; SW-620 colon; MCF7 breast; HCT-116 colon; BT-549 breast.
What all share (experiment): NCI-60 one-dose screen, 48 h (100 = growth as untreated, 0 = no growth, -100 = all killed)
The next experiment relates to SR leukemia. The note with it: 10 µM unless noted.

As for `CC/C(=C(\c1ccc(O)cc1)c1ccc(OCCN(C)C(=O)CCOCCNC(=O)c2ccc3c(c2)CN([C@@H]2CCC(=O)NC2=O)C3=O)cc1)c1ccccc1`, the growth is 99% in the experiment on HCC-2998 colon (1 µM); 103% in the experiment with HCC-2998 colon (10 µM); 102% in the experiment on KM12 colon (1 µM); 103% in the experiment with KM12 colon (10 µM); 25.6% in the experiment with MDA-MB-468 breast (1 µM); 5.97% (active) in the experiment with MDA-MB-468 breast (10 µM).

For the compound `O=C(OCCOCCO)N(c1cccc(Br)c1)c1nc(SCCN2CCOCC2)nc2c1cnn2CC(Cl)c1ccc(Br)cc1` (centres undefined), the growth was -27.8% (active) in the experiment on SR leukemia; -25.7% (active) in the experiment with RPMI-8226 leukemia (10 µM unless noted); 19.6% with OVCAR-8 ovarian (10 µM unless noted); 34.7% in the experiment on OVCAR-5 ovarian (10 µM unless noted); 23.5% in the experiment with OVCAR-4 ovarian (10 µM unless noted); 25.3% in the experiment with SK-OV-3 ovarian (10 µM unless noted). Further, the growth in the experiment on IGROV1 ovarian (10 µM unless noted) was 31.8%; in the experiment with OVCAR-3 ovarian (10 µM unless noted), 20%; in the experiment with HS 578T breast (10 µM unless noted), -2.13% (active); in the experiment on NCI/ADR-RES ovarian (10 µM unless noted), 12.3%; in the experiment with T-47D breast (10 µM unless noted) it was 13.6%; with MDA-MB-435 melanoma (10 µM unless noted) it was 9.72% (active). In addition, the growth is 17.8% in the experiment on SW-620 colon (10 µM unless noted); 4.77% (active) in the experiment on MCF7 breast (10 µM unless noted); 10.8% in the experiment on HCT-116 colon (10 µM unless noted); 12% in the experiment on HCC-2998 colon (10 µM unless noted); -8.97% (active) with KM12 colon (10 µM unless noted); -2.54% (active) with MDA-MB-468 breast (10 µM unless noted).

In the case of `CC/C(=C(\c1ccc(O)cc1)c1ccc(OCCNC)cc1)c1ccccc1`, the growth with RPMI-8226 leukemia (1 µM) is 100%; with RPMI-8226 leukemia (10 µM), 86.1%; in the experiment on OVCAR-8 ovarian (1 µM), 104%; with OVCAR-8 ovarian (10 µM), 97.3%; in the experiment on OVCAR-5 ovarian (1 µM), 97.8%; in the experiment with OVCAR-5 ovarian (10 µM) it was 106%. The growth in the experiment with OVCAR-4 ovarian (1 µM) is 111%; in the experiment on OVCAR-4 ovarian (10 µM), 88.7%; with SK-OV-3 ovarian (1 µM) it was 84.4%; in the experiment on SK-OV-3 ovarian (10 µM), 92.7%; with IGROV1 ovarian (1 µM), 101%; in the experiment on IGROV1 ovarian (10 µM) it was 96.9%. Moreover, the growth in the experiment with OVCAR-3 ovarian (1 µM) is 115%; in the experiment with OVCAR-3 ovarian (10 µM), 85.4%; with HS 578T breast (1 µM), 94.8%; with HS 578T breast (10 µM), 80.5%; in the experiment on NCI/ADR-RES ovarian (1 µM), 103%; in the experiment on NCI/ADR-RES ovarian (10 µM) it was 91.1%. Further, the growth in the experiment with T-47D breast (1 µM) is 59.6%; with T-47D breast (10 µM), 44.8%; in the experiment on BT-549 breast (1 µM) it was 91.4%; in the experiment on BT-549 breast (10 µM) it was 74.4%; in the experiment on MDA-MB-435 melanoma (1 µM), 104%; with MDA-MB-435 melanoma (10 µM), 74.5%. Further, the growth in the experiment on SW-620 colon (1 µM) was 107%; with SW-620 colon (10 µM) it was 89.9%; in the experiment on MCF7 breast (1 µM), 24.9%; in the experiment on MCF7 breast (10 µM), 25.8%; in the experiment with HCT-116 colon (1 µM), 93.2%; in the experiment on HCT-116 colon (10 µM) it was 62.4%. Also, the growth with HCC-2998 colon (1 µM) is 106%; with HCC-2998 colon (10 µM) it was 56.7%; in the experiment on KM12 colon (1 µM), 101%; in the experiment on KM12 colon (10 µM) it was 65.9%; with MDA-MB-468 breast (1 µM) it was 95.6%; in the experiment with MDA-MB-468 breast (10 µM) it was 72.4%.

As to `COc1ccc([C@H]2C(C(=O)c3ccc(Cl)cc3)C3(N[C@@H]2c2ccccc2)C(=O)Nc2ccccc23)cc1` (some centres undefined), the growth is 10.4% in the experiment with RPMI-8226 leukemia (10 µM unless noted); 32.7% with OVCAR-8 ovarian (10 µM unless noted); 50.5% in the experiment on OVCAR-5 ovarian (10 µM unless noted); 31.1% in the experiment on OVCAR-4 ovarian (10 µM unless noted); 72.5% in the experiment on SK-OV-3 ovarian (10 µM unless noted); 35.6% in the experiment with IGROV1 ovarian (10 µM unless noted). The growth in the experiment with OVCAR-3 ovarian (10 µM unless noted) was 27.4%; in the experiment on HS 578T breast (10 µM unless noted), 53.7%; in the experiment with NCI/ADR-RES ovarian (10 µM unless noted) it was 12.2%; with T-47D breast (10 µM unless noted), 16.8%; in the experiment with BT-549 breast (10 µM unless noted) it was 84.3%; with MDA-MB-435 melanoma (10 µM unless noted), 23.4%. Also, the growth in the experiment on SW-620 colon (10 µM unless noted) was 34.7%; in the experiment on MCF7 breast (10 µM unless noted) it was 7.51% (active); in the experiment on HCT-116 colon (10 µM unless noted), 26.1%; in the experiment on HCC-2998 colon (10 µM unless noted), 13.7%; with KM12 colon (10 µM unless noted) it was 15.5%; with MDA-MB-468 breast (10 µM unless noted) it was 28.5%.

As for `CC1=C(C(=O)OC(C)C)C(c2ccc(O)cc2)NC(=O)N1` (centres undefined), the growth with RPMI-8226 leukemia (10 µM unless noted) is 98.9%; with OVCAR-8 ovarian (10 µM unless noted), 108%; in the experiment on OVCAR-5 ovarian (10 µM unless noted), 105%; in the experiment on OVCAR-4 ovarian (10 µM unless noted), 100%; with SK-OV-3 ovarian (10 µM unless noted) it was 106%; in the experiment on IGROV1 ovarian (10 µM unless noted), 109%. Besides, the growth in the experiment on OVCAR-3 ovarian (10 µM unless noted) was 108%; in the experiment on HS 578T breast (10 µM unless noted) it was 99.8%; with NCI/ADR-RES ovarian (10 µM unless noted), 99.8%; in the experiment with T-47D breast (10 µM unless noted), 101%; in the experiment with BT-549 breast (10 µM unless noted), 96.1%; in the experiment on MDA-MB-435 melanoma (10 µM unless noted), 99.9%. The growth with SW-620 colon (10 µM unless noted) is 103%; in the experiment with MCF7 breast (10 µM unless noted) it was 98.6%; with HCT-116 colon (10 µM unless noted) it was 97.1%; in the experiment on HCC-2998 colon (10 µM unless noted), 111%; in the experiment with KM12 colon (10 µM unless noted), 111%; with MDA-MB-468 breast (10 µM unless noted), 103%.

As for `Oc1ccc(Cl)c(Nc2nc(SCCN3CCOCC3)nc3c2cnn3CC(Cl)c2ccc(Br)cc2)c1` (centres undefined), the growth with SR leukemia is -26.7% (active); with RPMI-8226 leukemia (10 µM unless noted) it was 19.2%; with OVCAR-8 ovarian (10 µM unless noted) it was 16.5%; in the experiment on OVCAR-5 ovarian (10 µM unless noted) it was 50.4%; in the experiment on OVCAR-4 ovarian (10 µM unless noted), 31.7%; with SK-OV-3 ovarian (10 µM unless noted), 65.8%. Further, the growth in the experiment with IGROV1 ovarian (10 µM unless noted) was 1.12% (active); in the experiment on OVCAR-3 ovarian (10 µM unless noted), 29.9%; with HS 578T breast (10 µM unless noted), -15.5% (active); in the experiment with NCI/ADR-RES ovarian (10 µM unless noted), 13.5%; in the experiment on T-47D breast (10 µM unless noted), 0% (active); in the experiment on MDA-MB-435 melanoma (10 µM unless noted) it was 12%. Besides, the growth in the experiment on SW-620 colon (10 µM unless noted) is 30.4%; with MCF7 breast (10 µM unless noted), 5.55% (active); in the experiment with HCT-116 colon (10 µM unless noted), 13.8%; in the experiment on HCC-2998 colon (10 µM unless noted), 9.56% (active); in the experiment on KM12 colon (10 µM unless noted), 17.1%; with MDA-MB-468 breast (10 µM unless noted), -26.7% (active).
